Reference: PubChem BioAssay AID651965 (National Center for Advancing Translational Sciences (NCATS), 2013)
About 6,400 (1.9%) of roughly 340,000 compounds were called active. Not shown: some 4% with an inconclusive outcome. Calls follow the shape of the dose curve; as a rule, active = well fitted falling curve with a large enough effect; inconclusive = small, poorly fitted or top-dose-only effect; inactive = no such curve, though single readings can be large or run the other way. This excerpt belongs to a sample that is enriched for actives.

molecular target: ATP-dependent Clp protease proteolytic subunit (Bacillus subtilis (strain 168)) (UniProt P80244); experiment: qHTS Assay for Activators of ClpP; also: the source files actives as falling curves though it sought activators and does not explain the sign; nearly all actives have a fitted effect of over 65% in size; details: purified B. subtilis ClpP, FRET peptide cleavage, 20 min; series mostly up to 57.5 µM; activity change, negative = active: at the top concentration
Summary of the method: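 Purified B. subtilis ClpP, 10 microg/mL final in Tris/HCl pH8 with KCl, BSA, glycerol and Tween-20, cleaved an Abz/nitrotyrosine-quenched decapeptide. Fluorescence (ex 320, em 430) was read at 0 and 20 min at room temperature. Delta was normalized to 5.8 microM ADEP and DMSO/no-enzyme controls.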
Potency is read from the fitted curve at half-maximal effect.

Activity change, negative = active, inactive:
CCn1c2ccccc2c2cc(NC(=O)COc3ccc(C)cc3C)ccc21 -24.8%, COc1ccc(-n2nnnc2CNC(=O)c2ccc3ccccc3c2)cc1 -16%, CN(C)CCCn1c(N)c(C#N)c2nc(C#N)c(C#N)nc21 -15.7%, Cc1nn(-c2ccccc2)c2c1C(c1ccc(F)cc1)C(C#N)=C(N)O2 (centres undefined) -14.9%, Cc1ccc2c(c1)c1ncn(CCC3=CCCCC3)c(=O)c1n2C -29.4%, OCC(O)C(O)C(O)C(O)C=Nc1ccc(/C=C/c2ccnc3ccccc23)cc1 (centres undefined) 0.863%, NC(c1ccccc1)c1csc(NC(=O)Nc2cccc(C(F)(F)F)c2)n1 (centres undefined) -2.47%, COc1cc2c(C(=O)O)c(C)n(C)c2c2ccccc12 3.23%, CCCc1nc2ccccc2c(=O)n1NC(=O)c1c(O)c2ccccc2[nH]c1=O -15.9%, CNc1cncc(-c2ccc(NS(C)(=O)=O)cc2)n1 4.84%, Cc1ccc(NC(=O)c2ccco2)cc1 -1.1%, O=C(O)Cc1ccc(NC(=O)Nc2cccc3ccccc23)cc1 -8.87%, Cc1[nH]c2ccccc2c1C(=O)CN1CCCC(C)C1 (centres undefined) 0.916%, O=C1C[C@H]2C=CCc3cccc(c32)CN1Cc1ccccc1 -2.81%, Cn1c(=O)c2c(n3c4ccccc4nc13)NC(=O)CC2c1cccc(Cl)c1 (centres undefined) 4.02%, Cc1ccccc1S(=O)(=O)N1[C@@H](c2cccc(Cl)c2)C(C(=O)OC(C)(C)C)=CC[C@H]1c1ccc(Cl)cc1 -4.28%, Cc1occc1C(=O)Nc1cccc(S(=O)(=O)N2CCOCC2)c1 1.54%, COC(=O)c1ccc(OCC(=O)NC(C)(C)C)cc1 1.7%, CCOC(=O)[C@]12CCCC=C1N(Cc1ccc(Cl)cc1Cl)C(=O)[C@H](CC(=O)N1CCCCC1)C2 3.33%, COc1ccc(CCNC(=O)Nc2ccc3c(c2)c(=O)n(C)n3C)cc1OC 5.14%, O=C1NC[C@H](CCCCN2C[C@H](Cc3ccc(O)cc3)N(CC3CCCCC3)C(=O)C2=O)N(CCc2ccccc2)C1=O 1.1%, CCCn1c(=O)c(C(=O)Nc2cc(C)ccn2)c(O)c2ccccc21 -18%, Brc1cccc[n+]1Cc1cccc(C[n+]2ccccc2Br)c1 -6.97%, COc1ccc(N2c3ccccc3CN(Cc3ccccc3)[C@@H](C)[C@H]2Cc2ccc(-c3ccccc3)cc2)cc1 -15.5%, COc1cccc(OCc2cc(/C=N/NC(=O)c3nc(Cl)c(Cl)c(N)c3Cl)ccc2OC)c1 -23.6%, COc1cc(OC)c(/C=C/c2ccnc3ccccc23)c(OC)c1 -0.407%, COc1ccc(C(C(=O)Nc2c(C)cccc2C)N2CCN(c3ccc(C)cc3)CC2)cc1 (centres undefined) -22.1%, CCC(CC)C(C(=O)NC1CCCC1)N1CCN(c2cc(C)nc3ccccc23)CC1 (centres undefined) -2.22%, COc1ccccc1/C=C/c1nc(C#N)c(NC(C)c2ccccc2)o1 (centres undefined) 41.3%, COc1ccccc1/C=C/C(=O)NC(=S)N1CCOCC1 -6.45%, CC1(C(=O)Nc2ccc3c(c2)OCCO3)CSCC(=O)N1CCOc1ccccc1 (centres undefined) 1.8%, C[C@@H]1CC2=C(C(=O)OC(C)(C)O2)[C@@H](C2CC2)O1 0.688%, COc1ccc(C=C2CCC3C(CCCC34OCCO4)C2=O)cc1 (centres undefined) -1.78%, CCCC(=O)Nc1ccc2oc(-c3ccc(O)c(Br)c3)nc2c1 3.89%, CCC(=O)Nc1cccc(-c2nc3cc(C)ccc3o2)c1 4.51%, COc1cccc(C(=O)Nc2ccc3oc(-c4ccc5ccccc5c4)nc3c2)c1 5.06%, O=C(Nc1ccc(-c2nc3cc(NC(=O)c4ccccc4Cl)ccc3o2)cc1)c1ccccc1Cl 4.72%, CCc1nc2c(OCc3ccc(F)c(F)c3)cccn2c1N(C)C(=O)c1ccco1 -1.58%, COc1ccc(CC(=O)Nc2ccc(C(=O)NC(C)(C)C)cc2)cc1 -3.23%, COc1ccc(CNc2nc(-c3ccc(Cl)cc3)cc(C(F)(F)F)n2)cc1 4.07%, Cc1ccc2[nH]c(=O)c(COC(=O)c3ccccn3)cc2c1 -5.33%, CC(C)C[C@H]1CNC(=S)N1C[C@H]1CCCN1C[C@H](Cc1ccc(O)cc1)N1C[C@H](Cc2ccc(O)cc2)N(CC2CCCCC2)C1=S 1.83%, COc1ccc(CN(Cc2ccccc2)C(=O)c2ccc(O)cc2)cc1COc1ccc(NC(C)=O)cc1 -5.22%, CC1(C)OC(=O)C2=C(C[C@@H](C3CCCC3)O[C@@H]2c2ccc(Cl)cc2)O1 0.621%, CC(C)(C(=O)NO)c1ccccc1 -0.655%, Cc1cc(=O)oc2cc(NC(=O)C3CC(=O)N(Cc4ccccc4)C3)ccc12 (centres undefined) 39.1%, CC1=CC(C)(C)N(C(=O)CSc2nnc(-c3ccccc3)o2)c2ccc(C)cc21 -0.107%, CCOC(=O)c1c(N)nn(C(=O)c2ccccc2)c1-c1ccccc1 -1.6%, COc1ccc(NC(=O)c2ccco2)cc1NC(=O)COc1ccc(C)c(C)c1 -5.86%, CCCCCCCCN1C(=O)[C@H](CC(=O)NCC23CC4CC(CC(C4)C2)C3)C[C@@]2(C(=O)OC)CCCCC=C12 -1.46%, COc1ccc(NC(=O)C2(C)Cc3c(-c4cccc(NC(C)=O)c4)ccnc3O2)cc1OC (centres undefined) -7.68%, CCOc1ccc(NC(=O)c2ncoc2-c2ccco2)cc1 -2.31%, CC1CCCN(C(=O)c2cc(-c3ccco3)nc3ccccc23)C1 (centres undefined) 3.78%, NS(=O)(=O)c1ccc(NC(=O)COC(=O)c2ccco2)cc1 -1.06%, Cc1cc(NC(=O)CCN2CCN(Cc3ccccc3)CC2)ccc1Br -1.11%, O=C(NCc1cccnc1)c1cc(C2CCCN(C(=O)CCCc3ccccc3)C2)on1 (centres undefined) 1.82%, OC[C@@H]1CN(Cc2cccs2)C[C@H](n2cnc3c(NC4CCCC4)ncnc32)O1 -2.11%, NC(=O)Cc1ccc2c(c1)[nH]c1ccccc12 -19.7%, Cc1ccccc1OCC(=O)Nc1ccc(S(=O)(=O)N2CCOCC2)cc1 -1.93%, O=C(CSc1nnc(-c2ccco2)o1)NCC(=O)c1ccccc1 0.0274%, C[C@@H]1CN([C@@H](C)CO)C(=O)c2c(c3ccccc3n2C)-c2ccccc2CO[C@H]1CN(C)C(=O)C1CC1 -28.9%, Cc1ccc(C(=O)N/C(=C/C=C/c2ccccc2)C(=O)NCc2ccco2)cc1 -5.07%, CC(C)(C)OC(=O)c1c(N)n(CCCN2CCCC2=O)c2nc3ccccc3nc12 38.4%, O=C(NCc1ccccc1Cl)c1csc([C@@H]2O[C@H](CO)[C@@H](O)[C@H]2O)n1 0.242%, N#Cc1ccc[n+](CC(=O)c2ccc(O)c(O)c2)c1 -0.287%, COc1ccc(-c2nc(=N)sn2-c2ccccc2)cc1 -2.14%, CC(=O)Oc1ccc(-c2nc3c(C)cccc3c(=O)o2)cc1 -2.1%, Cc1cc(C)c(S(=O)(=O)NN=C2c3ccccc3[C@H]3Cc4csc[n+]4[C@@H]23)c(C)c1 -2.39%, COc1ccccc1NC(=S)N1CCC(NC(=O)C23CC4CC(CC(C4)C2)C3)CC1 -2.04%, Cc1nccn1-c1ccc(NC(=O)[C@H]2O[C@@H](n3cnc4c(N)ncnc43)[C@H](O)[C@@H]2O)cc1 1.51%, CCCC(=O)Nc1ccc(C(=O)N/N=C/c2ccc[nH]2)cc1 1.82%, COCCN(Cc1ccco1)C(=O)Cn1ncc2c([nH]c3ccccc32)c1=O 4.44%, O=C(Nc1cccc2ccccc12)NC1CC1 3.85%, CN(C)CCNC(=O)c1ccc(-c2cn3c(-c4ccc(Oc5ccccc5)cc4)cnc3cn2)cc1 5.02%, O=C(Cc1ccccc1)NCc1ccc(F)cc1 3.53%, O=C(Nc1cc(Br)ccc1F)c1nc[nH]c1C(=O)NCc1ccccc1 181%, Cc1noc(C)c1S(=O)(=O)N(C)C[C@H]1OCCCC[C@@H](C)Oc2ccc(NC(=O)CCCN(C)C)cc2C(=O)N([C@H](C)CO)C[C@@H]1C 0.472%, COc1cc(/C=N/NC(=O)CNC(=O)c2ccncc2)ccc1OC(C)=O -0.766%, CCOC(=O)[C@H]1Nc2ccc(Cl)cc2[C@@H]2[C@H]1C1CC(c3ccccc31)N2C(=O)OCc1ccccc1 (some centres undefined) -6.04%

Potency, active:
O=C(Nc1ccccc1)N1CCN(C2c3ccccc3-c3ccccc32)CC1 31.6 µM, O=C(Nc1ccc2oc(-c3ccc4ccccc4c3)nc2c1)c1cccs1 3.55 µM, Cc1nnc(SCC(=O)N2c3ccccc3C(C)(c3ccc(Cl)cc3)CC2(C)C)s1 (centres undefined) 31.6 µM, c1ccc2[nH]c(-c3nc4ccccc4[nH]3)nc2c1 7.08 µM, COCCNc1nc(-n2nc(C)cc2C)nc2sc3c(c12)CCCC3 28.2 µM, COCCCn1c(CCC(=O)O)ccc1-c1ccc(F)cc1 31.6 µM, CN1C(=O)c2ccc(NC(=O)c3c(F)c(F)c(F)c(F)c3F)cc2C1=O 31.6 µM, COc1ccc(-c2cc(C(=O)n3cnc4ccccc43)c3ccccc3n2)cc1 31.6 µM, CCOC(=O)NN1C(=O)c2ccccc2NC1c1ccccc1O (centres undefined) 25.1 µM, CCOc1cc(-c2nc3cc(C)ccn3c2NCC2CCCO2)ccc1O (centres undefined) 28.2 µM, O=C(NCCCO)/C(=C\C=C\c1ccccc1)NC(=O)c1ccccc1Cl 28.2 µM, O=C(COc1ccc2c3c(c(=O)oc2c1)CCC3)NC1CCCCC1 14.1 µM, COc1ccc(CCNC(=O)c2cc3cccc4c3n2CC(C)S4)c(OC)c1OC (centres undefined) 31.6 µM, CCC(Oc1ccccc1)C(=O)NCc1cccnc1 (centres undefined) 35.5 µM, CCCN(CCC)CCNC(=O)c1ccc2c(c1)NC(=O)C(CS(=O)(=O)Cc1cccc(Br)c1)N2 (centres undefined) 2.82 µM, Fc1cc(F)c2nc(Nc3nc4c(F)cccc4s3)sc2c1 3.55 µM, CCOC(=O)CSc1nnc(CNC(=O)c2cccs2)n1-c1ccccc1 10 µM, Cn1c(=NC(=O)c2ccc3c(c2)OCCO3)sc2cc(S(C)(=O)=O)ccc21 12.6 µM, O=C(O)c1ccc(CSc2nc3cccnc3n2Cc2cccc(F)c2)cc1 31.6 µM, COc1ccc2c(c1)C(=O)Nc1cc(Cl)ccc1N2 28.2 µM
